Experimental data taken from PubChem BioAssay AID624297 (National Center for Advancing Translational Sciences (NCATS), 2012).
The whole screen tested about 340,000 compounds, of which about 6,200 (1.8%) were called active. Where a call stands in place of a potency, no number is given. Inconclusive results (about 10%) are left out. Many of the other results were omitted from the sample, so actives are more common in it than they were. Unmarked numbers belong to inactive results. The call rests on the fitted dose curve; in most records, active means well fitted activation curve with a large enough effect; inconclusive means small, poorly fitted or top-dose-only effect; inactive means no such curve, though single readings can be large or run the other way.

Test: A quantitative high throughput screen for small molecules that induce DNA re-replication in SW480 colon adenocarcinoma cells. Further: nearly all actives have a fitted effect of over 55% in size.
Conditions: Hoechst DNA content imaging, 48 h; series mostly up to 46.1 µM
In short: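 SW480 cells exposed to compounds for 48 hr at 37 C, 5% CO2, then Hoechst-stained 40 min. Nuclear DNA content imaged by fluorescence scanning (405 nm excitation, 500-530 nm emission); re-replication scored as increased high-intensity nuclei.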
Potency means the concentration at half of the fitted maximal effect.

Q: With `Cc1c(C(=O)N2CCCc3ccccc32)sc2nc(-c3ccccc3)cn12` as the compound, how does the Potency read?
A: inactive

Q: For `CN1C(c2ccc(F)cc2)=CS/C1=C(/C#N)c1nnc2n1-c1ccccc1SC2`, which Potency is on record?
A: inactive

Q: With `CN1CCC(N(C)C(=O)c2ccc(Cl)c(S(=O)(=O)Nc3ccc(Cl)cc3)c2)CC1` as the compound, how does the Potency read?
A: inactive

Q: For `CCOC(=O)N1CCN(C(=O)c2ccccc2N(Cc2ccccc2)S(=O)(=O)c2ccc(OC)cc2)CC1`, which Potency is on record?
A: 14.6 µM (active)

Q: Which Potency does the source give for `Cc1ccc(O)c(CNc2nc3ccccc3[nH]2)c1` here?
A: inactive

Q: Which re-replication activation does the source give for `CCN(CC)C(=O)[C@H]1C[C@H](CC(=O)NCC23CC4CC(CC(C4)C2)C3)C(=O)N2CCc3c([nH]c4cc(CCC(=O)N(C)C)ccc34)[C@]12C` here?
A: 25.4% [at 9.22 µM]

Q: With `CC(C)n1cnc2c(NCc3ccccc3)cc(OCC3CCN(C)CC3)cc21` as the compound, how does the Potency read?
A: inactive

Q: Which Potency does the source give for `COc1cc(C(=O)N2CCN(S(=O)(=O)c3ccc(C(C)C)cc3)CC2)ccc1OCC(=O)N1CCOCC1` here?
A: inactive

Q: For `Cc1ccc(C(=O)COc2cccc(NC(=O)c3ccco3)c2)cc1`, which Potency is on record?
A: inactive

Q: Which Potency does the source give for `Oc1c(C(c2ccccn2)N2CCOCC2)ccc2cccnc12` (stereo not given) here?
A: inactive

Q: For `O=C(Nc1cccc(S(=O)(=O)N2CCCCC2)c1)c1cncc(Br)c1`, which Potency is on record?
A: inactive

Q: Which Potency does the source give for `C(#CCN1CCOCC1)CCCN1CCOCC1` here?
A: inactive

Q: With `Cc1ccc(S(=O)(=O)/N=C(/Nc2ccc3[nH]c(=O)[nH]c3c2)c2ccccc2)cc1` as the compound, how does the Potency read?
A: inactive

Q: Which Potency does the source give for `CCCCN1CC(COc2ccccc2)Oc2cccc(F)c2S1(=O)=O` (stereo not given) here?
A: inactive

Q: With `O=C(CCc1nc2ccccc2c(=O)[nH]1)OCC(=O)c1cccc(Cl)c1` as the compound, how does the Potency read?
A: inactive

Q: With `COC(=O)[C@]1(CC(C)C)N[C@H](c2ccc(SC3CCCCC3)cc2)[C@@H]2C(=O)N(C)C(=O)[C@@H]21` as the compound, how does the Potency read?
A: inactive

Q: For `CC(=O)C(CC(=O)N1CCCC1)C(=O)Nc1ccc(Cl)cc1` (stereo not given), which Potency is on record?
A: inactive

Q: Which Potency does the source give for `O=C(C1CCN(Cc2ccc(Cl)cc2)CC1)N1CCN(Cc2ccc3c(c2)OCO3)CC1` here?
A: inactive

Q: With `COc1ccccc1C(=O)COC(=O)COc1ccc(C#N)cc1` as the compound, how does the Potency read?
A: inactive

Q: Which Potency does the source give for `COc1cc(OC)cc(-c2cc3ccc(F)cc3cn2)c1` here?
A: inactive

Q: With `C[C@H](O)[C@@H]1C(=O)N2CCc3ccc(N4CCOCC4)cc3[C@@H]2C[C@@H]1N(C)C(=O)C(C)(C)C` as the compound, how does the re-replication activation read?
A: 0.113% [at 9.22 µM]

Q: For `CN(C)CCCn1c(N)c(C#N)c2nc(C#N)c(C#N)nc21`, which Potency is on record?
A: 16.4 µM (active)

Q: Which Potency does the source give for `C=CCSc1nc2c(c(=O)[nH]c(=O)n2C)n1Cc1ccccc1` here?
A: 1.64 µM (active)

Q: For `O=C(Nc1ccc2c(c1)OCO2)C1CC1(Cl)Cl` (stereo not given), which Potency is on record?
A: inactive

Q: With `COc1ccccc1NC(=O)C1=C(C)Nc2nc3ccccc3n2C1c1cccs1` (stereo not given) as the compound, how does the Potency read?
A: 4.11 µM (active)

Q: With `CC(=O)Nc1ccc(C(=O)Nc2cc(S(=O)(=O)N3CCOCC3)ccc2N2CCOCC2)cc1` as the compound, how does the Potency read?
A: inactive

Q: Which Potency does the source give for `O=C(c1nnc(-c2ccc(Cl)cc2)o1)C1CCCC1` here?
A: inactive

Q: With `Cc1ccccc1NC(=O)c1ccccc1NS(=O)(=O)c1cccc2cccnc12` as the compound, how does the Potency read?
A: inactive

Q: For `COc1cc(C(=O)CCc2ccc3c(c2)OCO3)cc(OC)c1OC`, which Potency is on record?
A: inactive

Q: Which Potency does the source give for `Nc1nc(-c2sc3nc4c(cc3c2N)CCCC4)nc(N2CCOCC2)n1` here?
A: 10.3 µM (active)

Q: Which Potency does the source give for `Oc1[nH]c2ccccc2c1N=Nc1c(F)c(F)c(F)c(F)c1F` here?
A: inactive

Q: With `COc1ccc(-c2nnc(SC(C)C(=O)NC3CC3)o2)cc1` (stereo not given) as the compound, how does the Potency read?
A: inactive

Q: For `COc1ccc2oc(=O)cc(-c3cc4ccccc4o3)c2c1`, which Potency is on record?
A: inactive

Q: Which Potency does the source give for `C=CC[C@H](CC(=O)OC(C)(C)C)C(=O)OC[C@H]1CCCN1C(=O)[C@H](CC=C)CC(=O)N(CCO)Cc1ccccc1` here?
A: inactive

Q: Which Potency does the source give for `O=C(COC(=O)c1ccc([N+](=O)[O-])o1)NC12CC3CC(CC(C3)C1)C2` here?
A: inactive

Q: For `CC1CCCCC1NC(=O)COc1ccc(C#N)cc1` (stereo not given), which Potency is on record?
A: inactive

Q: Which Potency does the source give for `C=CCN(CC=C)S(=O)(=O)c1ccc(C(=O)Nc2sc3c(c2C(N)=O)CCCCC3)cc1` here?
A: 9.2 µM (active)

Q: Which Potency does the source give for `Cc1ccc(C(=O)N/N=C/c2cccc3ccccc23)cn1` here?
A: inactive

Q: Which Potency does the source give for `CCCCCCc1ccc(O)cc1O` here?
A: inactive

Q: Which Potency does the source give for `Nc1ncnc2c1cnn2C1CC(O)C(CO)O1` (stereo not given) here?
A: inactive

Q: With `C#CCOCCOCCOCCNc1nc(N2CCN(C(=O)Cn3cc(CCO)nn3)CC2)nc(N2CCN(C(=O)Cn3cc(CCCN=C(N)N)nn3)CC2)n1` as the compound, how does the Potency read?
A: inactive

Q: With `Cc1cccc(C2=N/C(=C/c3cccs3)C(=O)O2)c1` as the compound, how does the Potency read?
A: 4.61 µM (active)

Q: With `Cc1ccc(-n2[nH]c(C)c(/C=N/N3C(=O)c4cccc5cccc(c45)C3=O)c2=O)cc1` as the compound, how does the Potency read?
A: 16.4 µM (active)

Q: For `COc1ccc(CN2CCC(n3nccc3NC(=O)CCCc3ccccc3)CC2)cc1C`, which Potency is on record?
A: 18.4 µM (active)

Q: Which Potency does the source give for `CCC(=O)/C(=C(/O)c1ccccc1)c1nc2ccccc2[nH]1` here?
A: inactive

Q: For `COc1ccc2c(c1OC)C(=O)OC2Nc1nc(-c2ccccc2)cs1` (stereo not given), which Potency is on record?
A: 6.51 µM (active)

Q: For `CS(=O)(=O)c1ccc(C(=O)NNC(=O)c2cccs2)cc1`, which Potency is on record?
A: inactive

Q: Which Potency does the source give for `CNC(=S)NNC(=O)c1cccn(Cc2ccccc2)c1=O` here?
A: inactive

Q: With `CC(C)C(=O)N1CCN(c2nc(-c3ccccc3)c3c(c2C#N)CC(C)(C)OC3)CC1` as the compound, how does the Potency read?
A: inactive

Q: With `O=C(Nc1ccc(S(=O)(=O)N2CCOCC2)cc1)C1CCN(S(=O)(=O)c2ccc(Cl)cc2)CC1` as the compound, how does the Potency read?
A: inactive

Q: Which Potency does the source give for `COc1ccc(C2=NOC(C(=O)NCc3ccco3)C2)cc1OC` (stereo not given) here?
A: 13 µM (active)

Q: Which Potency does the source give for `COc1cccc(/C=N/NC(=O)CNC(=O)c2ccc(S(=O)(=O)N3CCOCC3)cc2)c1OC` here?
A: inactive

Q: Which Potency does the source give for `CCO[C@@H]1OC(C(N)=O)=C[C@H](c2ccc(Br)cc2)[C@H]1CCCO` here?
A: inactive

Q: For `COc1ccc(NC(=O)/C(N=Nc2cccc(S(=O)(=O)Nc3ccc(SC(F)F)cc3)c2)=C(\C)O)cc1`, which Potency is on record?
A: inactive

Q: Which Potency does the source give for `CN(C)C(=O)CCc1ccc2c3c([nH]c2c1)[C@]1(C)[C@@H](C(=O)N2CCCCC2)C[C@H](CC(=O)NCCC2=CCCCC2)C(=O)N1CC3` here?
A: inactive

Q: With `Cc1cccc(NC(=O)C2CCN(S(=O)(=O)c3cccc4cccnc34)CC2)c1` as the compound, how does the Potency read?
A: inactive

Q: For `CC(C)(C)OC(=O)C[C@@H]1C/C=C\C[C@@H](CC(=O)N[C@@H](CO)Cc2ccccc2)C(=O)N2CCC[C@H]2COC1=O`, which Potency is on record?
A: inactive

Q: Which Potency does the source give for `CC(C)c1nccn1S(=O)(=O)c1cc([N+](=O)[O-])ccc1Cl` here?
A: inactive

Q: Which Potency does the source give for `COc1ccc(-c2cc(-c3ccc(N)cc3)nc(N)c2C#N)cc1OC` here?
A: 23.1 µM (active)

Q: Which Potency does the source give for `Cc1ccc(NC(=O)C(C)OC(=O)C2CC3CCCC(C2)C3=O)cc1S(=O)(=O)N1CCOCC1` (stereo not given) here?
A: inactive

Q: With `O=C(COC(=O)c1cccnc1Cl)Nc1ccc(S(=O)(=O)N2CCOCC2)cc1` as the compound, how does the Potency read?
A: inactive

Q: With `N#Cc1nc(-c2cccc3ccccc23)oc1N` as the compound, how does the Potency read?
A: inactive

Q: With `CC(C)(C)n1cnnc1Sc1ccc([N+](=O)[O-])cn1` as the compound, how does the Potency read?
A: 18.4 µM (active)

Q: With `Cc1ccc(S(=O)(=O)N(CC(=O)Nc2cccc([N+](=O)[O-])c2)Cc2ccc(Cl)cc2)cc1` as the compound, how does the Potency read?
A: 8.2 µM (active)

Q: Which Potency does the source give for `Cc1cc(-c2ccc(C)c(S(=O)(=O)NCCCN(Cc3ccccc3)C(C)C)c2)on1` here?
A: 18.4 µM (active)
